Screening results deposited in PubChem by National Center for Advancing Translational Sciences (NCATS).
B2AR arrestin: recruits beta-arrestin to the human beta2-adrenergic receptor. P07550. beta-arrestin recruitment to beta2AR, cell-based reporter. Potency, µM (top dose mostly 46.1 µM), without a hit: top-dose activation, actives largely listed as activators. 330,000 compounds, 0.02% hits. AID 492947;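 also: 0% = DMSO controls and full agonism = EC100 isoproterenol or metaproterenol; nearly all actives have a fitted effect of over 65% in size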
NPSR antag: blocks cAMP signaling of the human neuropeptide S receptor; 220,000 compounds, 1% hits; AID 1461; CHO-NPSR cells, cAMP TR-FRET, antagonist mode; Potency, µM (doses to about 38.3 µM), inactives show at the top dose activity change, negative = inhibition, usual class: inhibitors; Q6W5P4; also: nearly all actives have a fitted effect of over 50% in size
RORg inh: ROR gamma (mouse) transcription inhibition; Drosophila S2 Gal4-RORgamma UAS-luciferase reporter, 20 h; Potency, µM (series often up to 53.6 µM), for inactives: at the highest dose activity change, negative = inhibition, most hits filed as inhibitors; P51450; 310,000 compounds, 5.4% hits; also: nearly all actives have a fitted effect of over 60% in size
Target sequence (P51450 whole entry, looked up, the tested form may be a part): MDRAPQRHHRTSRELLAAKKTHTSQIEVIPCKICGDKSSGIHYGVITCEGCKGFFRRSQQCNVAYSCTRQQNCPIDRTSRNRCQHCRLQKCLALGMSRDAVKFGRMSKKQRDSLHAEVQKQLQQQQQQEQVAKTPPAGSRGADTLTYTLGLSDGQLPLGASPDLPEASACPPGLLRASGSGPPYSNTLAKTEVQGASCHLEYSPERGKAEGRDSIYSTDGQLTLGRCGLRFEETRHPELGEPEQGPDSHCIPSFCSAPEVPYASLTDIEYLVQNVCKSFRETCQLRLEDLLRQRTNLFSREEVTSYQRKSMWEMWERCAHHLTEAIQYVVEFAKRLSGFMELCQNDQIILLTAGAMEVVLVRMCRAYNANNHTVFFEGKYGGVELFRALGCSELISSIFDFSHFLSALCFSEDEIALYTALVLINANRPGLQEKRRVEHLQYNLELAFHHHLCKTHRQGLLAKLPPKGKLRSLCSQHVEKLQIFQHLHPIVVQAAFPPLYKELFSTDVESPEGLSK
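Compounds are pin-transferred onto Drosophila Schneider cells expressing a copper-inducible Gal4–ROR gamma transactivation domain fusion. After 1 hr, copper sulfate is added to 700 uM final; luciferase is read 20 hr later.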
VP16 counter: Gal4-VP16 reporter inhibition counter-screen. Drosophila S2 Gal4-VP16 UAS-luciferase, luminescence, 20 h. Potency, µM (top dose mostly 53.6 µM), without a hit: top-dose activity, negative = inhibition, hits mostly inhibitors. 310,000 compounds, 3.5% hits. AID 2546;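 also: Gal4-VP16 expression switched on by copper sulfate through the metallothionein promoter; nearly all actives have a fitted effect of over 50% in size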
* marks the source's active call; other numbers are inactive results; ! = a repeat was not active; [ ] = another dose, or the depositor's remark. Shown are actives, neighbours in structure and some others; about 5.7% of the full set was active somewhere. Calls follow the shape of the dose curve; as a rule, active = well fitted curve in the direction sought with a large enough effect; inconclusive = small, poorly fitted or top-dose-only effect, or another doubt; inactive = no such curve, though single readings can be large; an effect the other way counts as inactive or inconclusive. Unless noted, % is scaled to controls: 0 for no effect and ±100 for the full control effect; potency is read from the fitted curve at half-maximal effect.

Results for C[C@H](CO)N1C[C@H](C)[C@@H](CN(C)S(C)(=O)=O)Oc2ccc(NS(=O)(=O)c3ccccc3)cc2C1=O ?
B2AR arrestin: -0.2%

How did O=C(O)c1ccc2c(c1)C(=O)N([C@@H](Cc1ccc(O)cc1)C(=O)O)C2=O do in these assays?
B2AR arrestin: -0.3%; RORg inh: 2µM*; VP16 counter: 6.31µM*

What do the screens show for `CN(Cc1nc(-c2ccncc2)no1)S(=O)(=O)c1ccc(Cl)cc1`?
B2AR arrestin: -0.2%; NPSR antag: -6.6%[46.1 µM]; RORg inh: 0.6%; VP16 counter: -19.2%

How did CCn1c(CN2CCN(c3ccc(Cl)cc3)CC2)nc2ccccc21 do in these assays?
B2AR arrestin: -0.7%; NPSR antag: -16.2%[46.1 µM]; RORg inh: 10µM*; VP16 counter: 8.91µM*

How did CCCCCCCCC#CCC#CCC#CCCCC(=O)O do in these assays?
RORg inh: 10.9%; VP16 counter: 4.6%

How did O=C(CCNS(=O)(=O)c1cccs1)N1CCc2ccccc2C1 do in these assays?
B2AR arrestin: 0.1%; NPSR antag: 0.5%[46.1 µM]; RORg inh: 30.0%; VP16 counter: -7.1%

Results for COc1cccc2c1C(=O)c1c(O)c3c(c(O)c1C2=O)C[C@@](O)(C(=O)CO)C[C@@H]3OC1C[C@@H](N)[C@H](O)[C@H](C)O1 (stereo not given in full) ?
RORg inh: 2.51µM*; VP16 counter: inconclusive

Results for CCCn1nnnc1NC(=O)c1cc(Cl)ccc1Cl ?
B2AR arrestin: -0.3%; NPSR antag: 8.6%; RORg inh: 1.58µM*; VP16 counter: 2.24µM*

Results for COc1cc(/C=N/NC(=S)NCc2ccco2)cc(OC)c1OC ?
B2AR arrestin: -0.6%; NPSR antag: -22.1%; RORg inh: 42.6%; VP16 counter: inconclusive

Results for Oc1c(C=Nc2cccc3cccnc23)sc2ccccc12 ?
B2AR arrestin: -1.0%; NPSR antag: -19.1%[46.1 µM]; RORg inh: 1.78µM*; VP16 counter: 1.41µM*

Results for Cc1nn(C)cc1/C=N/NC(=O)c1ccc2c(c1)OCO2 ?
B2AR arrestin: -0.3%; NPSR antag: -14.9%[46.1 µM]; RORg inh: -12.0%; VP16 counter: 0.6%

Results for CCCN(CCC)c1nc(-c2ccccn2)nc2ccccc12 ?
B2AR arrestin: 0.4%; RORg inh: 3.55µM*; VP16 counter: 5.01µM*

Results for CCC(=O)N1CCN(c2ccc(NC(=S)NC(=O)c3ccc(OC)c([N+](=O)[O-])c3)cc2)CC1 ?
B2AR arrestin: 0.1%; NPSR antag: 3.7%; RORg inh: 7.08µM*; VP16 counter: 5.01µM*

What do the screens show for `O=C(CCCn1c(=O)[nH]c2ccccc2c1=O)Nc1ccc(F)cc1`?
B2AR arrestin: -0.1%; NPSR antag: 0.7%; RORg inh: 6.3%; VP16 counter: -15.4%

How did CC(=O)NC1[C@H]([C@H](O)[C@H](O)CO)OC(C(=O)O)=C[C@H]1N=C(N)N (stereo not given in full) do in these assays?
RORg inh: -4.1%[10 µM]; VP16 counter: -9.3%

Results for C[C@H](CO)N1C[C@H](C)[C@@H](CN(C)S(=O)(=O)c2cccs2)Oc2ccc(NS(=O)(=O)c3ccc(F)cc3)cc2C1=O ?
B2AR arrestin: 0.0%

What do the screens show for `Cc1[nH]c2ccccc2c1CCN(Cc1cccnc1)C(=S)NC(C)(C)C`?
B2AR arrestin: 0.6%; RORg inh: inconclusive; VP16 counter: 5.7%

Results for CCCCCn1c(C(Cc2ccccc2)NC(=O)COC)nc2ccccc21 (stereo not given) ?
B2AR arrestin: 0.1%; NPSR antag: -12.8%[46.1 µM]; RORg inh: 31.6µM*; VP16 counter: inconclusive

Results for O=C(Cc1cccc2ccccc12)N/N=C/c1ccc2cccc(O)c2n1 ?
B2AR arrestin: -0.6%; NPSR antag: -13.9%; RORg inh: 12.6µM*; VP16 counter: inconclusive

How did C=CCNc1oc(-c2cccs2)nc1S(=O)(=O)c1ccccc1 do in these assays?
B2AR arrestin: -0.4%; NPSR antag: -22.7%; RORg inh: inconclusive; VP16 counter: 0.4%

How did COCC(=O)N/N=C\c1ccc(OC/C=C/c2ccccc2)c(OC)c1 do in these assays?
B2AR arrestin: -1.3%; RORg inh: 12.6µM*; VP16 counter: inconclusive

What do the screens show for `COc1ccc(N2CCN(CCNC(=O)c3ccc4c(c3)[nH]c(=S)n3c5ccccc5nc43)CC2)cc1`?
B2AR arrestin: -0.8%; NPSR antag: -20.4%; RORg inh: 6.31µM*; VP16 counter: 3.55µM*

How did CC1CCN(c2ccc(-c3cccs3)nn2)CC1 do in these assays?
B2AR arrestin: -0.3%; RORg inh: 2µM*; VP16 counter: 2µM*

Results for COc1ccc(NC(=O)c2nc3ccccc3s2)cc1 ?
B2AR arrestin: -0.1%; NPSR antag: -9.6%; RORg inh: -41.0%; VP16 counter: inconclusive

Results for Cc1ccc(NS(=O)(=O)c2ccc(OCC(N)=O)cc2)cc1 ?
B2AR arrestin: 0.2%; NPSR antag: 9.1%; RORg inh: 16.8%; VP16 counter: -8.7%

What do the screens show for `Cc1cccc(C(=O)Nc2sc3c(c2C#N)CCCCC3)c1`?
B2AR arrestin: -0.4%; NPSR antag: -15.6%[46.1 µM]; RORg inh: 7.94µM*; VP16 counter: inconclusive

What do the screens show for `N#CCCN(Cc1cccnc1)C(=S)NC(=O)c1ccc(S(=O)(=O)N2CCCC2)cc1`?
B2AR arrestin: 0.1%; NPSR antag: 1.4%; RORg inh: 2.51µM*; VP16 counter: inconclusive

Results for O=S(=O)(O)c1cc(I)c(O)c2ncccc12 ?
RORg inh: inconclusive; VP16 counter: -1.3%

What do the screens show for `COc1ccc(/C=C/C(=O)NC(=S)NNC(=O)c2ccco2)cc1`?
B2AR arrestin: -0.2%; NPSR antag: 11.2%[46.1 µM]; RORg inh: 3.16µM*; VP16 counter: inconclusive

What do the screens show for `O=C(COc1ccc(Br)cc1Cl)NC(=S)Nc1ccccn1`?
B2AR arrestin: -0.9%; RORg inh: inconclusive; VP16 counter: inconclusive

How did CCOC(=O)c1c(-c2ccc(C)o2)csc1NC(=S)NC(=O)c1ccccc1Br do in these assays?
B2AR arrestin: 0.0%; NPSR antag: -16.4%[46.1 µM]; RORg inh: 7.94µM*; VP16 counter: 10µM*

What do the screens show for `Oc1c(Cl)cc(CN2CCCCC2)c2cccnc12`?
B2AR arrestin: inconclusive; RORg inh: 4.47µM*; VP16 counter: 3.55µM*

How did CCCCCCCC/C=C\CCCCCCCC(=O)NCCc1ccc(O)c(O)c1 do in these assays?
B2AR arrestin: -0.1%; NPSR antag: inconclusive; RORg inh: inconclusive; VP16 counter: 17.8µM*!

Results for CO[C@H]1COC(=O)C/C=C\[C@H](C)[C@@H](NS(=O)(=O)c2ccc(C)cc2)COC(=O)CCC[C@@H]1C ?
RORg inh: 6.3%[10 µM]; VP16 counter: -6.3%[10 µM]

What do the screens show for `CCCN1CCc2c(sc3nc(SCC)n(-c4ccc(OC)cc4)c(=O)c23)C1`?
B2AR arrestin: 0.4%; RORg inh: 14.5%; VP16 counter: 9.2%

How did Cn1c(=O)c2c(nc(CN3CCN(C(c4ccccc4)c4ccccc4)CC3)n2CC(N)=O)n(C)c1=O do in these assays?
B2AR arrestin: -0.1%; NPSR antag: 0.3%[46.1 µM]; RORg inh: -9.5%; VP16 counter: 3.7%
